Hits are enriched below; roughly 2.3% of the tested compounds scored in any of these assays.
TMEM16A inh: TMEM16A chloride channel inhibitors, primary screen, cell-based, HTS. 310,000 compounds, 1.2% hits. HEK293 TMEM16A/YFP iodide influx fluorescence, ionomycin. Anoctamin-1 (Mus musculus), Q8BHY3. normalized B-score (activity score, 25-100; higher = stronger inhibition) at 10 µM;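 active = ratio plate-corrected score three or more library SD toward inhibition, starting fluorescence score within five deviations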;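 also: score derived from kinetic fluorescence span divided by baseline fluorescence per well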
CHT allo act: CHT positive allosteric modulators, primary screen, cell-based, membrane potential dye, choline EC20; High affinity choline transporter 1 (Homo sapiens), Q9GZV3; CHT-expressing cells; active compounds read high; LV-AA mutant CHT in HEK293 cells; B-score at 10 µM; 310,000 compounds, 0.49% hits;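 active = initial fluorescence not abnormally high and integrated response B-score, plate-corrected, over 3 SD above library mean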
Target sequence (Q9GZV3 whole entry, looked up): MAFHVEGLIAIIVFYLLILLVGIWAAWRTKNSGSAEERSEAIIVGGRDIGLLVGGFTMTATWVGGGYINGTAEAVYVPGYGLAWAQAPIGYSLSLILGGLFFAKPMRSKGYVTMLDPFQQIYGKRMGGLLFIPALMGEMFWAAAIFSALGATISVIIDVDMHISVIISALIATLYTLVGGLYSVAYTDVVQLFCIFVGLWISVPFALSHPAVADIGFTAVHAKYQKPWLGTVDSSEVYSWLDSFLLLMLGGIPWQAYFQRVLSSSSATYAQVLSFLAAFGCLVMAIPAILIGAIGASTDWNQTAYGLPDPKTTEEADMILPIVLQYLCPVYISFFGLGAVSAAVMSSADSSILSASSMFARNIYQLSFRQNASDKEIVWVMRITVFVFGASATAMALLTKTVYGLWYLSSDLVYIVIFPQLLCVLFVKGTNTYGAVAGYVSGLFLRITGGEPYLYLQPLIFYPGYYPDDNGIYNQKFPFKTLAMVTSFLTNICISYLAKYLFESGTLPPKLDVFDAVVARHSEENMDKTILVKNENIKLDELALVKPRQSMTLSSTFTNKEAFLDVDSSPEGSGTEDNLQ
CHT inh: inhibitors of human choline transporter CHT. High affinity choline transporter 1 (Homo sapiens), Q9GZV3. B-score at 10 µM. AID 488975, 2010. CHT-expressing cells, membrane potential dye, choline response; active compounds read low. 310,000 compounds, 0.86% hits;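 active = B-score over 3 SD under the library average, and starting fluorescence ratio not unusually high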;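 also: choline stimulus applied at its EC90 after an EC20 pre-addition; B-score computed on integrated fluorescence ratio after choline addition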
TMEM16A act: TMEM16A chloride channel activators or potentiators, primary screen, cell-based, HTS. HEK293 TMEM16A/YFP-H148Q/I152L, iodide quench fluorescence; active compounds read low. B-score at 10 µM. 340,000 compounds, 0.3% hits. AID 623877, 2012;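 active = fluorescence-ratio B-score plate-corrected deviation score at least 3 library SD below zero, with starting fluorescence score within 5 deviations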;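 also: channel opened by trigger with iodide after compound preincubation; score built on the fluorescence ratio of max minus min over baseline; more negative score means more quench and so TMEM16A activation or potentiation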
CHT block conf: CHT inhibitors, confirmation, cell-based, membrane potential dye, duplicate; shares compounds with CHT inh; CHT-expressing cells, choline membrane potential dye; LV-to-AA substituted CHT, HEK293 cells; CHT activity remaining % of control (active compounds read low), % at 10 µM; 2,400 compounds, 70% hits;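 active = choline transporter activity left, mean of duplicates at 10 µM, below buffer-only control mean minus 3 SD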;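 also: depolarization triggered by choline at its EC90 following an EC20 pre-addition; 0% = hemicholinium-3 full block and 100% = buffer-only control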
HEK293 MPD ctr: membrane potential effects in parental HEK293, counter-screen for CHT inhibitor project, cell-based, membrane potential dye; shares compounds with CHT inh; choline response; active = decrease or increase beyond buffer ±3SD; membrane potential ratio readout (active if shifted either direction beyond buffer ±3SD; no single direction) at 10 µM; 2,400 compounds, 4% hits; AID 493222, 2011;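 also: parental cells lack the transporter so any hit is non-specific; ratio is peak minus trough fluorescence over baseline after EC90 choline challenge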
* hit, by the source's call; i = inactive; nt = not tested or not shown.

SMILES | TMEM16A inh | CHT allo act | CHT inh | TMEM16A act | CHT block conf | HEK293 MPD ctr
CCn1c(=O)cc(OCC(=O)NC(C)c2ccc3c(c2)OCCO3)c2ccccc21 (centres undefined) | i | i | -9.5* | i | 18%* | i
CC(C)c1nnc(NC(=O)c2nc(S(=O)(=O)Cc3ccccc3)ncc2Cl)s1 | i | i | -7.7* | i | 3.0%* | i
CCCCN(CCCC)S(=O)(=O)c1ccc(NC(=O)c2ccc([N+](=O)[O-])cc2Cl)cc1 | i | i | -6.2* | i | 70%* | i
CCOC(=O)CC1=C(C(=O)OCC)C(c2cccs2)C(C#N)=C(N)O1 (centres undefined) | i | i | -5.3* | i | i | i
COc1ccc(/C=C2\SC(N)=NC2=O)cc1Br | i | i | i | i | nt | nt
CNC(=S)N(Cc1cccs1)Cc1cc2ccc(OC)cc2[nH]c1=O | i | i | i | i | nt | nt
O=C(Nc1ccccc1N1CCOCC1)c1cccc(NS(=O)(=O)c2ccc(F)c(F)c2)c1 | i | i | -5.5* | i | i | i
CCN=C(NCC)SC1CC(=O)N(c2ccc(OC)cc2)C1=O (centres undefined) | i | i | i | i | nt | nt
O=C(CCc1ccc(S(=O)(=O)N2CCOCC2)cc1)N/N=C/c1ccc(O)c(O)c1O | i | i | -12* | i | i | i
CCOC(=O)C1CCN(C(=O)CSCc2nc(-c3ccc(OCC)cc3)oc2C)CC1 | 100* | i | -7.6* | i | 69%* | i
Cc1ccc(C)c(NCC(=O)NNC(=S)Nc2ccccc2)c1 | i | i | -6.2* | i | 67%* | i
COc1ccc(C2CC(=O)Oc3c(C(CCN4CCCCC4)c4ccc(N(C)C)cc4)c(OC)cc(OC)c32)cc1 (centres undefined) | i | i | -5.9* | i | 47%* | i
Cc1cc(/C=N/n2cnnc2)c(C)n1-c1ccc(OCc2ccccc2F)cc1 | i | i | i | i | nt | nt
COC(=O)CN1C(=O)Nc2ccc(Cl)cc2C1c1ccccc1 (centres undefined) | i | i | i | i | nt | nt
Cc1c(N2C(=O)/C(=C\c3ccccc3O)SC2=S)c(=O)n(-c2ccccc2)n1C | i | i | i | i | nt | nt
COc1cc(OC)c2c(-c3ccccc3)cc(=O)oc2c1C(CCN1CCCC1)c1ccc2c(c1)OCO2 (centres undefined) | i | i | -6.5* | i | 50%* | i
Oc1c(Cl)cc(Cl)cc1C=Nc1ccc2c(c1)OCCO2 | i | i | -5.1* | i | 62%* | i
CCOC(=O)c1ccc(NC(=O)N2C3CCCC2CC(NC(C)=O)C3)cc1 (centres undefined) | i | i | i | i | nt | nt
Cc1ccc(-c2nnn(CC(=O)N(CCN3CCOCC3)C(C(=O)NC(C)(C)C)c3ccco3)n2)cc1 (centres undefined) | i | i | -6.2* | i | 24%* | -10*
CC(C)Sc1nc2ccc(Br)cc2[nH]1 | i | i | -5.5* | i | i | i
Cc1ccccc1OC(C)C(=O)NC1CCCC1 (centres undefined) | i | i | i | i | nt | nt
CC(C)c1ccc(C(C)NC(=O)C2CCCC2)cc1 (centres undefined) | i | i | -5.3* | i | 66%* | i
O=C(CCCSc1nc2ccccc2s1)NC1=NCCS1 | i | i | -15* | i | 4.3%* | i
N=C1c2ccccc2CN1NC(=O)COc1ccc(Cl)cc1 | i | i | i | i | nt | nt
CSc1nc2ccc(Br)cc2[nH]1 | i | i | i | i | nt | nt
SMILES | TMEM16A inh | CHT allo act | CHT inh | TMEM16A act | CHT block conf | HEK293 MPD ctr
CCc1nnc(NS(=O)(=O)c2ccc(NC(=O)OC)cc2)s1 | i | i | i | i | nt | nt
O=C(Nc1ccccn1)c1ccc(S(=O)(=O)N2CCCCCC2)cc1 | i | i | i | i | nt | nt
CCSc1ccc2c(c1)N(CCCN1CCN(C)CC1)c1ccccc1S2 | i | i | i | i | nt | nt
C/C(=N\NC(=O)c1ccccc1O)C1C(=O)c2ccccc2C1=O | i | i | -5* | i | 31%* | i
COc1ccccc1-n1cc(CN2CCCC(CO)(Cc3cccc(Cl)c3)C2)cn1 (centres undefined) | i | i | i | i | nt | nt
CCCCCn1c(N)c(-c2nc3ccccc3s2)c2c([N+](=O)[O-])nn(C)c(=O)c21 | i | i | -6.3* | i | i | i
OCc1ccccc1OCCOc1ccc(Cl)c2cccnc12 | i | i | -9.7* | i | 44%* | i
Cc1cccc(NC(=S)NC(NC(=O)OCc2ccccc2)C(Cl)(Cl)Cl)c1 (centres undefined) | i | i | i | i | nt | nt
O=C(Nc1ccc(S(=O)(=O)N2CCOCC2)cc1)c1ccc([N+](=O)[O-])cc1Cl | i | i | -7.4* | i | 31%* | i
O=C(O)c1ccc(N=Nc2c(O)ccc3ncccc23)cc1 | i | i | i | i | nt | nt
CCOc1ccc(CC(=O)Nc2nccs2)cc1OCC | i | i | i | i | nt | nt
CCc1c(O)nc(SCc2ccccc2)n(C(C)CC)c1=O (centres undefined) | i | i | -5.2* | i | i | i
COc1cc2c(cc1OC)C(C(=O)Nc1ccc3c(c1)OCCO3)C(c1cccnc1)N(C)C2=O (centres undefined) | i | i | i | i | nt | nt
O=[N+]([O-])c1ccc(CSc2nnc3ccccn23)cc1 | i | i | -13* | i | 8.8%* | i
CCN(Cc1ccncc1)Cc1ccc(Br)cc1 | i | i | i | i | nt | nt
COc1ccccc1C1CC(=O)Oc2cc(OC)c(OC)c(OC)c21 (centres undefined) | nt | nt | nt | i | nt | nt
c1ccc2c(N3CCCCC3)ncnc2c1 | i | i | i | i | nt | nt
COc1cc(CN(C)Cc2cc(=O)n3ccsc3n2)ccc1OC(F)F | i | i | -5.6* | i | 59%* | i
Fc1ccccc1/C=N/NC(=S)Nc1ccc(Cl)cc1Cl | i | i | i | i | nt | nt
COc1cc(NS(=O)(=O)c2cn(C)cn2)cc(OC)c1 | i | i | i | i | nt | nt
O=C(COc1ccccc1)NCC1(N2CCCCC2)CCCCC1 | i | i | i | i | nt | nt
